Pf growth 96h: P. falciparum growth inhibition at 96 hour, primary screen for plastid delayed-death inhibitors | P. falciparum luciferase reporter growth, 96 h | Potency, µM (doses to about 28.7 µM), for inactives: at the highest dose activity change, negative = inhibition, hits mostly inhibitors | 6.9% of 320,000 active; further: potency means the concentration at half of the fitted maximal effect
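Parasite growth measured via integrated firefly luciferase reporter in P. falciparum. Infected erythrocytes at 2% hematocrit, 0.05% parasitemia final were treated 96 hours at 37 C under 5% CO2, and luminescence was read.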
Pf growth 48h: P. falciparum growth inhibition at 48 hours (one generation); P. falciparum luciferase growth in erythrocytes, 48 h; Potency, µM (top dose mostly 28.7 µM), for the others: top-dose activity change, negative = inhibition, usual class: inhibitors; 5.9% of 310,000 active; AID 504832; further: potency means the concentration at half of the fitted maximal effect
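First compound was added to culture medium, then infected red cells at 0.1% parasitemia and 2% hematocrit (final). After incubation at 37 C under 5% CO2, luciferase detection reagent was dispensed and light output recorded.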
HCMV inh: human cytomegalovirus inhibition. activity change, negative = inhibition, % at 57.5 µM. HFF cells, HCMV-luciferase reporter, 72 h; hits give low values. 4.5% of 410,000 active. AID 1259415; in the data active means activity change below about -60%; inconclusive means no clear call, values can overlap the other calls; inactive means above about -39%
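Steps: HFFs plated, 16 h 37C; compounds added; HCMV-luciferase added to MOI 1 PFU/cell; 72 h 37C; OneGlo reagent, 5 min room temperature; luminescence read, normalized to controls.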
HCV inh: inhibitors of hepatitis C virus infection; Potency, µM (highest dose often 41.8 µM), without a hit: at the highest dose activity change, negative = inhibition, usual class: inhibitors; 3.4% of 340,000 active; AID 651820; Huh7.5.1 HCVcc-Cre infection, luciferase reporter, 44 h; further: potency means the concentration at half of the fitted maximal effect
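Antiviral activity was scored by luciferase reporter output from cells infected with HCVcc-Cre (~0.5 moi) in presence of compound, 44 h infection period, cells seeded 1,000/well 4 h prior.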
Marburg entry inh: inhibitors of Marburg virus binding or cell entry. Marburg virus pseudotyped entry inhibition, cell reporter. Potency, µM (doses to about 37.8 µM), without a hit: at the highest dose activity change, negative = inhibition, most hits filed as inhibitors. 1.8% of 300,000 active; calls by dose curve; tested in HEK293 cells; further: potency means the concentration at half of the fitted maximal effect
Lassa entry inh: blocks Lassa virus binding to or entry into cells; Potency, µM (highest dose often 37.9 µM), for the others: at the highest dose activity change, negative = inhibition, actives largely listed as inhibitors; Lassa virus pseudotype entry inhibition, cell reporter; 1.2% of 300,000 active; AID 540256; calls by dose curve; tested in HEK293 cells; further: potency means the concentration at half of the fitted maximal effect; nearly all actives have a fitted effect of over 50% in size
Starred values were filed as active, the others as inactive; ? = inconclusive; / = no result shown; [ ] = remark or other dose. This is a sample that favours compounds with a hit; in the whole collection about 14% have one here. Unless noted, the call rests on the fitted dose curve; in most records, active means well fitted inhibition curve with a large enough effect; inconclusive means small, poorly fitted or top-dose-only effect, or another doubt; inactive means no such curve, though single readings can be large or run the other way. On the % scale 0 is the no-effect control and ±100 the full control effect.

SMILES | Pf growth 96h | Pf growth 48h | HCMV inh | HCV inh | Marburg entry inh | Lassa entry inh
Cc1ccc(Cl)c(NC(=O)CCl)c1Cl | 12µM* | ? | ? | -20% | 6.3µM* | ?
CCCN(C)C1CN(Cc2cn(Cc3ccc(OC)cc3)nn2)S(=O)(=O)C1 (stereo not drawn) | / | / | -3 | / | / | /
CCN(CC)CCn1c(=N)n(CC(=O)c2ccc(Br)s2)c2ccccc21 | 1.9µM* | 1.9µM* | -97* | -88% | 7.1µM* | ?
C=CCn1c(SCc2ccccc2Cl)nnc1-c1sc2nc(C)cc(C)c2c1N | ? | 12µM* | -12 | ? | 0% | /
COC(=O)c1ccc(C(=O)Nc2ccc(N)cc2N)cc1 | -9% | 4.1µM* | -25 | -15% | -2% | 8%
COC(=O)[C@H](CCSC)NC(=O)Cn1cc(C)c(=O)[nH]c1=O | / | / | -19 | 0.5µM* | / | /
CC(=O)c1c(C)[nH]c(C(=O)OCc2cc(-c3ccco3)on2)c1C | / | / | -16 | ? | 0%[46.1 µM] | 8%
C[C@@H]1CN([C@@H](C)CO)C(=O)CCCn2cc(nn2)CO[C@H]1CN(C)S(C)(=O)=O | / | / | 17 | / | / | /
COc1ccc(Nc2ncnc3onc(-c4ccc(Cl)cc4)c23)cc1Cl | / | / | -25 | / | 7.1µM* | 13µM*
CCCCCCCCNCCS(=O)(=O)NCCCCCCCC | / | / | -102* | 3.2µM* | / | /
COc1ccc(C(CCN2CCCC(C)C2)c2c(OC)cc(OC)c3c(-c4ccccc4)cc(=O)oc23)cc1 (stereo not drawn) | 5.9µM* | 12µM* | -34 | -23% | / | /
O=C(Cn1nc(Cl)nc1Cl)c1ccc(F)cc1 | ? | 12µM* | -8 | 19% | / | /
COc1ccc(NS(=O)(=O)c2cccc(C(=O)NCC(c3ccco3)N3CCCC3)c2)cc1 (stereo not drawn) | 15µM* | ? | -2 | -5% | -21%[46.1 µM] | 7%
COc1ccc(Oc2nnc(-c3ccc(C)cc3)c3ccccc23)cc1 | 13% | 4% | -27 | 22% | -6% | -2%
C[C@H]1CN(CCc2ccccc2)C(=O)[C@@H]1CC(=O)Nc1ccccc1 | / | / | -75* | / | / | /
CCCn1nc(NC(=O)c2cccs2)c2cc3ccc(C)cc3nc21 | ? | 2.9µM* | -28 | 14µM* | / | /
CCN=C1SC(CC(=O)Nc2ccc(C(F)(F)F)cc2)C(=O)N1CC (stereo not drawn) | 55% | 2.6µM* | 8 | -6% | -4% | ?
CCc1ccc(CNC(=O)C(CC)n2nc(C)c3c(C)n(-c4ccccc4)nc3c2=O)cc1 (stereo not drawn) | / | / | -19 | / | / | -2%[46.1 µM]
O=C(Nc1ccncc1)c1c(F)c(F)c(F)c(F)c1F | -26% | 10µM* | -11 | -4% | -1% | 1%
CN1CCOC(c2ccccc2)c2ccccc2C1 (stereo not drawn) | 10µM* | 29% | -16 | -18% | / | /
COc1cccc(C(=O)CSc2nnc(CNc3nc(-c4ccccc4)cs3)n2C)c1 | 20% | ? | 16 | -6% | -7% | -26%
Cc1cc(Nc2ccc(F)cc2)c2ccccc2n1 | / | / | -11 | / | / | /
Clc1ccc(-c2nc(N3CCCCC3)nc3ccccc23)cc1 | -17% | ? | 1 | -6% | ? | 1%
COc1ccc(Nc2nc(N)nc(N)c2S(=O)(=O)c2ccccc2)cc1 | / | / | -16 | / | ? | -8%[46.1 µM]
CCc1ccccc1N1CC(C(=O)Nc2cc(S(=O)(=O)N3CCCC3)ccc2Cl)CC1=O (stereo not drawn) | ? | ? | 5 | 11µM* | -15% | ?
SMILES | Pf growth 96h | Pf growth 48h | HCMV inh | HCV inh | Marburg entry inh | Lassa entry inh
CCCC(O)(CCC)C(=O)NN(C(=O)OC)c1ccccc1 | 27% | 4% | 25 | 20% | -17% | -1%
CCC(=NCCc1ccccc1)c1c(O)n(C)c(=O)n(C)c1=O | 25% | 5% | ? | 8.9µM* | / | /
Fc1ccc(Sc2ccccc2CNC2=NCCN2)cc1 | 2.1µM* | 5.9µM* | ? | ? | -33% | ?
COCCCNC(=O)C(=O)Nc1ccc2c(c1)N(S(=O)(=O)c1cccs1)CCC2 | ? | ? | ? | ? | -32% | ?
COc1ccc(NC(=O)CCl)cn1 | 10µM* | 8.3µM* | / | / | / | /
C=CCn1c(O)c(C(CC)=Nc2ccc(N(C)C)cc2)c(=O)[nH]c1=O | 1.7µM* | 0.66µM* | 16 | ? | -24%[14.2 µM] | ?
CO/N=C(/C(=O)N[C@@H]1C(=O)N2C(C(=O)O)=C(CSc3nnnn3C)CS[C@H]12)c1csc(N)n1 | -25% | -13% | / | / | / | /
COC(=O)C1=C(C)N(Cc2ccccc2)C(=NCC(C)C)N[C@H]1c1cccc(F)c1 | ? | 13µM* | -30 | 38% | / | /
CN1C(C)(C)CC(=NOC(=O)c2ccccc2)CC1(C)C | 10µM* | -20% | 36 | 10% | -14% | -1%
CCOC(=O)c1ccc(NC(=O)c2c(NCc3cccs3)sc3c2CCCCC3)cc1 | / | / | -32 | / | / | ?
C=C1SC(Nc2c(C)cc(C)cc2C)=NC12CCCCC2 | ? | 1.7µM* | -89* | -65% | 3.5µM* | ?
COC(=O)c1ccc(COc2cccc3c2OC(C)(C)C3)cc1 | ? | -19% | -6 | 0% | -9% | 1%
CSCCC(NC(=O)OCc1ccccc1)C(=O)NC(Cc1c[nH]c2ccccc12)C(=O)O (stereo not drawn) | / | / | 15 | / | / | /
CCc1ccccc1OCC(=O)Nc1ccc(F)c(S(=O)(=O)N2CCOCC2)c1 | 13µM* | ? | -22 | ? | -28% | -4%
CCCCc1nc2c(c3c1C[C@H](C)OC3)CN(C(=O)Cc1cccc(OC)c1)CC2 | / | / | / | / | 2%[14.2 µM] | /
COc1cc(NC(=O)CCCN2C(=O)CCn3nc(-c4cn(C)c5ccccc45)cc32)cc(OC)c1 | / | / | 15 | / | / | 11%[46.1 µM]
CCOc1cc(NC(=O)c2cccs2)c(OCC)cc1NC(=O)c1ccco1 | ? | -4% | 31 | -23% | -5% | 0%
COc1ccc(CCNc2nc(SCc3cccc(Cl)c3)nc3ccccc23)cc1OC | / | / | 65 | / | / | 13%[46.1 µM]
Cc1cc(C)c(C(=O)Nc2ccccc2)c(SCC(=O)Nc2ccc(Br)cc2C)n1 | / | / | -69* | / | ? | -18%[46.1 µM]
